PubChem BioAssay AID651593 (National Center for Advancing Translational Sciences (NCATS), 2012)
Among all 1,100 compounds or so, about 860 (78%) were called active. Not shown: some 19% with an inconclusive outcome. Calls follow the shape of the dose curve; as a rule, active = well fitted activation curve with a large enough effect; inconclusive = small, poorly fitted or top-dose-only effect; inactive = flat fitted curve, though single readings scatter. The set was probably picked from earlier hits. The list shows a part of the results.
Potency is read from the fitted curve at half-maximal effect.

Assay: qHTS of Nrf2 Activators: Hit Validation in Primary Assay; also: nearly all actives have a fitted effect of over 70% in size
Conditions: Nrf2/ARE reporter cell assay; Potency: activation; series mostly up to 46.1 µM
Method in brief: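 Luminescence from Steady-Glo lysis reagent, read after 30 min, reported ARE-luciferase activity in AREc32_fluc stable cells. Compounds were tested at several concentrations, incubated 24 h at 37 °C with 5% CO2 following overnight seeding.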
For `C(=Cc1cnnc2ccccc12)c1ccccc1`, the Potency was 2.91 µM (active).
In the case of `Oc1c(-c2cc(-c3ccco3)[nH]n2)ccc2ccccc12`, the Potency is reported as 2.31 µM (active).
With `O=C(Nc1cccnc1)C1(F)C(F)(F)C(F)(F)C(F)(F)C(F)(F)C1(F)F` the Potency was 14.6 µM (active).
In the case of `O=C(Nc1nc2c(ccc3ccccc32)s1)c1ccco1`, the Potency is reported as 1.16 µM (active).
In the case of `O=C(c1ccc(S(=O)(=O)Cc2ccccc2Cl)c([N+](=O)[O-])c1)N1CCOCC1`, the Potency is reported as 18.4 µM (active).
With `O=C(N/N=C/C(Br)=C/c1ccccc1)c1ccc([N+](=O)[O-])cc1` the Potency was 18.4 µM (active).
In the case of `O=C(Nc1ccc2c(c1)C(=O)NC2=O)c1ccccc1`, the Potency is reported as 20.6 µM (active).
In the case of `O=C(NNC(=O)c1sccc1-n1cccc1)c1cccc(Cl)c1`, the Potency is reported as 2.59 µM (active).
For `Cc1ccnc(SCC(=O)c2ccc(Br)cc2)c1C#N`, the Potency was 2.31 µM (active).
With `CCOC(=O)CCn1c(=O)c2cccn2c2cccnc21` the Potency was 18.4 µM (active).
For `Oc1ccc(Cl)cc1/C=C/c1ccc2cccc(O)c2n1`, the Potency was 4.61 µM (active).
For `O=C(Nc1ccccn1)c1csc2c1CCCC2`, the Potency was 5.8 µM (active).
With `O=C(Nc1nnc(-c2ccccc2F)s1)C1CCCO1` (configuration not stated) the Potency was 7.31 µM (active).
In the case of `Nc1nc(/C=C/c2ccc(F)cc2)nc(-c2ccccc2O)n1`, the Potency is reported as 2.59 µM (active).
In the case of `O=C(Nc1nc(-c2ccncc2)cs1)c1ccco1`, the Potency is reported as 4.11 µM (active).
With `CC(C)(C)SCCNC(=O)/C=C/c1cccc([N+](=O)[O-])c1` the Potency was “inactive”.
For `Cn1nc(C(=O)Nc2c(-c3ccccc3)nc3sccn23)c2ccccc2c1=O`, the Potency was 9.2 µM (active).
With `Cc1cc(=O)oc2c(C(=O)/C=C\c3cccs3)c(O)ccc12` the Potency was 9.2 µM (active).
With `O=C(CSc1ncnc2c1oc1ccccc12)c1cccs1` the Potency was 5.17 µM (active).
In the case of `COc1cc(C=C(c2nc3ccccc3s2)c2nc3ccccc3s2)ccc1O`, the Potency is reported as 7.31 µM (active).
For `N/C(=N\OC(=O)c1ccccc1Cl)c1ccncc1`, the Potency was 9.2 µM (active).
For `O=C(CSc1nnc2c(n1)[nH]c1ccccc12)NCc1ccco1`, the Potency was 20.6 µM (active).
In the case of `COc1cc(NC(=S)Nc2ccccn2)c(OC)cc1Cl`, the Potency is reported as 5.17 µM (active).
With `O=C(NC(=S)Nc1ccc(Br)cn1)c1cccs1` the Potency was 2.91 µM (active).
For `Clc1ccc(C=Cc2ccccn2)c(Cl)c1`, the Potency was 3.66 µM (active).
In the case of `COC(=O)c1sccc1NC(=O)c1ccc(Br)o1`, the Potency is reported as 9.2 µM (active).
With `O=C1NC(=Nc2ccccc2)S/C1=C\C=C\c1ccco1` the Potency was 2.31 µM (active).
For `CC1(C)C2C/C(=N\O)C(C)(/[N+]([O-])=C/c3cccc([N+](=O)[O-])c3)CC21` (configuration not stated), the Potency was 20.6 µM (active).
For `O=C(NC(=S)Nc1ccccc1O)c1ccccc1Cl`, the Potency was 2.31 µM (active).
For `NC(=O)c1nc(Nc2ccccc2)sc1NC(=O)c1ccccc1Br`, the Potency was 2.31 µM (active).
In the case of `Cc1cc(CNC(=O)c2cccc([N+](=O)[O-])c2)c2ccccc2n1`, the Potency is reported as “inactive”.
For `COc1ccc(Cl)cc1-c1nc(-c2ccncc2)no1`, the Potency was 4.61 µM (active).
For `Cc1cc(N/N=C/c2c(O)ccc3ccccc23)nc(-c2ccccc2O)n1`, the Potency was “inactive”.
With `COCCN(C(=O)COC(=O)/C=C/c1ccccc1Cl)c1c(N)n(Cc2ccccc2)c(=O)[nH]c1=O` the Potency was 11.6 µM (active).
For `Cn1c(=O)n(CCc2ccccc2)c(=O)c2c1nc1n2CCN1Cc1ccco1`, the Potency was 2.31 µM (active).
In the case of `COC(=O)c1ccc2nc(-c3ccco3)c(Cc3ccccc3)n2c1`, the Potency is reported as 18.4 µM (active).
For `O=C(/C=C/c1ccccc1Cl)Nc1nc(-c2cccs2)ns1`, the Potency was 7.31 µM (active).
In the case of `CCN(C(=O)Cn1nnc2sc(-c3ccccc3)cc2c1=O)c1cccc(C)c1`, the Potency is reported as 2.31 µM (active).
In the case of `C=CCn1c(=NC(=O)c2cc(Cl)sc2Cl)sc2cc(S(N)(=O)=O)ccc21`, the Potency is reported as 2.31 µM (active).
For `Nc1c(Cl)c(Cl)nc(C(=O)N/N=C/c2ccco2)c1Cl`, the Potency was 2.59 µM (active).
With `O=C1C(=Cc2ccccc2Cl)CCc2ccccc21` the Potency was 20.6 µM (active).
In the case of `O=C(C=Cc1ccccc1Cl)c1ccccc1`, the Potency is reported as 18.4 µM (active).
For `COCCNC(=O)c1ccc(-n2c(-c3ccccc3)cc3c2CCC(C)C3)cc1` (configuration not stated), the Potency was 16.4 µM (active).
In the case of `C/C(=N\NC(=O)CSc1nc2ccccc2s1)c1ccco1`, the Potency is reported as 5.17 µM (active).
In the case of `O=[N+]([O-])c1ccc(/C=N/Nc2ccc3ccccc3c2)o1`, the Potency is reported as 2.91 µM (active).
With `COc1c(Cl)cc(C(=O)NCc2ccco2)cc1Cl` the Potency was 14.6 µM (active).
For `Cc1ccc(S(=O)(=O)c2nc(S(C)(=O)=O)sc2N2CCCCC2C)cc1` (configuration not stated), the Potency was 2.06 µM (active).
In the case of `CCOc1ccccc1NC(=S)NC(=O)c1ccco1`, the Potency is reported as 10.3 µM (active).
In the case of `Cc1cccc(C)c1OCC(=O)N/N=C/C=C/c1ccco1`, the Potency is reported as 0.517 µM (active).
For `CCCNC(=O)c1ccc(S(=O)(=O)c2ccc(OC)cc2)c([N+](=O)[O-])c1`, the Potency was 3.66 µM (active).
With `O=C(Nc1ccc(F)cc1F)c1cc(-c2ccco2)nc2ccccc12` the Potency was 0.731 µM (active).
For `O=C1C(=C2CCc3ccccc32)Cc2ccccc21`, the Potency was 1.03 µM (active).
With `Cc1nc(NC(=O)/C=C/c2ccccc2)n[nH]1` the Potency was 3.66 µM (active).
In the case of `Cc1ccccc1CS(=O)(=O)c1cnc2ccccc2n1`, the Potency is reported as 16.4 µM (active).
With `CCn1ncc(Br)c1C(=O)Nc1cc([N+](=O)[O-])ccc1C` the Potency was 2.91 µM (active).
For `O=C(CCNc1cc(Cl)cc(Cl)c1)c1cccs1`, the Potency was 6.51 µM (active).
With `O=C(CCS(=O)(=O)c1ccccc1)Nc1nc2c(s1)COc1ccccc1-2` the Potency was 6.51 µM (active).
For `O=c1c2ccccc2oc2ccc(-c3ccc4cc[nH]c4c3)cc12`, the Potency was 3.66 µM (active).
For `CCc1nnc(NC(=O)/C=C/c2ccco2)s1`, the Potency was 6.51 µM (active).
For `Fc1cccc(Cl)c1/C=N/Nc1ccccn1`, the Potency was 4.11 µM (active).
In the case of `O=c1c(-c2ccco2)[n+]([O-])c2ccccc2n1OCc1ccccc1`, the Potency is reported as 5.17 µM (active).
With `CC(=O)c1ccccc1NC(=O)COC(=O)/C=C/c1ccc(C)o1` the Potency was 3.66 µM (active).
In the case of `O=C(Nc1nc2ccccc2[nH]1)c1ccc(Cl)c([N+](=O)[O-])c1`, the Potency is reported as 20.6 µM (active).
With `Cc1cc(NC(=O)c2ccccc2)nc2c1c(=O)oc1ccccc12` the Potency was 1.46 µM (active).
For `COc1cccc(NC(=O)c2nn(C)cc2Br)c1`, the Potency was 16.4 µM (active).
In the case of `Cc1ccc(NC(=O)c2cc(=O)c3ccccc3o2)cc1`, the Potency is reported as 20.6 µM (active).
For `O=[N+]([O-])c1ccccc1S(=O)c1ccccc1[N+](=O)[O-]`, the Potency was 16.4 µM (active).
